High-throughput results as filed in PubChem.
This is a sample that favours compounds with a hit; in the whole collection about 3.4% have one here.
GPR151 activ – activates the human receptor GPR151; hit rate 1% among 650,000; Q8TDV0; AID 1508602; activation, % at 11.2 µM; PathHunter beta-arrestin GPR151 cells, luminescence; in the data active = activation above about 4.9%
TEAD-YAP block – TEAD-YAP interaction inhibition. hit rate 1.4% among 640,000. HEK-TIYL cells, TEAD-Gal4/YAP UAS-luciferase luminescence. inhibition, % at 9.12 µM; in the data active = inhibition above about 32%
FBW7 act – activators of human E3 ligase FBW7. AlphaScreen FBW7–phospho-cyclin E peptide binding, activator screen. hit rate 0.13% among 650,000. Q969H0. AID 1259310. normalized activity (activation), % at 26.1 µM; in the data active = normalized activity above about 1.9%;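 note: purified mutant Fbw7 with reduced substrate affinity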
MITF inh – blocks human microphthalmia-associated transcription factor. hit rate 0.91% among 650,000. AlphaScreen MITF homodimerization, bead proximity signal. inhibition, % at 2.6 µM. AID 1259374; in the data active = inhibition above about 50%
Each line names hits and unclear results; the compound was inactive in the other large screens.

O=C(CNC(=O)c1ccccc1Br)N/N=C/c1ccc2c(c1)OCO2	none
COc1ccc(CN2CCN(Cc3ccc(SC)cc3)CC2)c(OC)c1OC	none
COc1ccc2c(c1)C1C=CCC1C(c1ccc(C(=O)O)cc1)N2 (configuration not stated)	MITF inh 52
CCn1c(N2CCC(C(=O)NC3CCN(Cc4ccccc4)CC3)CC2)nc2ccccc21	TEAD-YAP block 39.5
CN(Cc1ccccc1)c1nnc(NC(=O)NCc2ccccc2)s1	TEAD-YAP block 47
Nc1nc(NCCN2CCOCC2)cc(NC2CCN(Cc3ccccc3)CC2)n1	none
CCOc1ccc2c(c1)C(C)=CC(C)(C)N2S(=O)(=O)c1ccc(Br)cc1	TEAD-YAP block 61
COc1cc(Nc2nccn3c(-c4cccc(N)c4)cnc23)cc(OC)c1OC	TEAD-YAP block 43
CC(CNC(=O)c1ccc2c(c1)CC(c1nc3ccc(-c4ccnc(N)n4)cc3[nH]1)CO2)c1cccs1 (configuration not stated)	TEAD-YAP block 44.8, FBW7 act 2.7
Oc1ccc(Br)cc1C1CC(c2ccc(Br)cc2)=NC(c2ccc(Cl)cc2Cl)N1 (configuration not stated)	none
COc1cccc(C2NC(=S)NC(c3ccccc3)=C2C(C)=O)c1 (configuration not stated)	TEAD-YAP block 50
CNC(=O)c1ccccc1Nc1cc(Nc2ccc(N3CCN(C)CC3)cc2OC)ncc1C(F)(F)F	TEAD-YAP block 85
Cc1ccc(C)c(C(=O)NCC2Cc3cc(-c4cnccn4)ccc3O2)c1 (configuration not stated)	none
Cc1cc2cc(CCNS(=O)(=O)c3ccc([N+](=O)[O-])cc3)c(=O)[nH]c2cc1C	TEAD-YAP block 45.1
N/C(=N\OC(=O)c1ccccc1Br)c1ccccn1	TEAD-YAP block 66
Cc1nc(NC(C)c2ccccc2)cc(-c2ccccn2)n1 (configuration not stated)	TEAD-YAP block 36
O=C(N/N=C/c1cc2c(cc1Cl)OCO2)c1cncc(Br)c1	none
Nc1ncnc(N/N=C/c2ccc(C3=CCCC3)s2)c1[N+](=O)[O-]	TEAD-YAP block 60
COc1ccc(C2=CC(=O)Nc3ccccc3S2)cc1	none
O=C(CNC(=O)c1ccco1)OCc1ccc(C(=O)Oc2ccc(Cl)cc2)cc1	none
Cc1cccc(N2CCN(C(=O)c3ccc4c(c3)NC(=O)CS4)CC2C)c1 (configuration not stated)	TEAD-YAP block 60
CCOc1ccccc1N1CCN(Cc2cccc(OC)c2OC)CC1	none
COc1ccc(-c2nc3ncnc(Nc4cc(OC)c(OC)c(OC)c4)c3[nH]2)cn1	TEAD-YAP block 46
Cc1sc2nc(SCC(=O)c3ccc(Cl)cc3)n(-c3ccccc3)c(=O)c2c1C	none
CCN(CC)CCN(C)C(=O)CC1(c2ccc(OC)cc2)CC(=O)N(CCC(C)C)C1=O (configuration not stated)	none
COc1ccc(OCCCNCCO)cc1	TEAD-YAP block 40.5
CCOC(=O)N1CCN(c2c(N3CCN(c4ccc(F)cc4)CC3)c(=O)c2=O)CC1	none
CCOC(=O)N1CCc2c(sc(NCc3ccc(C)o3)c2C(=O)Nc2ccc(OC)cc2OC)C1	none
COc1ccc(OC)c(/C=C(\NC(=O)c2ccccc2)C(=O)N/N=C/c2cccc(O)c2)c1	FBW7 act 2.5
c1cncc(CNc2nc(N3CCOCC3)nc3c2ncn3-c2ccsc2)c1	TEAD-YAP block 45.2
CS(=O)(=O)Nc1cccc(-c2ccnc(Nc3ccc(-c4ncn[nH]4)cc3)n2)c1	TEAD-YAP block 72
Cn1c(Nc2cc(C(=O)NCCc3ccc(O)cc3)ccn2)nc2ccccc21	none
COc1ccc(C(=O)NCCc2c(C)[nH]c3c(C)ccc(F)c23)cc1OC	none
COc1cccc(NC(=O)CSCc2c(F)cccc2Cl)c1	none
CC(=O)CCc1ccc(OCCCCN2CCN(C)CC2)cc1	none
c1ccc2c(NCCc3cnc[nH]3)c3ccccc3nc2c1	TEAD-YAP block 77
CCN1CCc2c(sc(NC(=S)NC(=O)/C=C/c3ccccc3)c2C(N)=O)C1	none
O=C(NCc1ccncc1)c1nnc(-c2ccccc2)o1	none
CCOC(=O)C1=C(C)NC2=C(C(=O)CC(c3cccs3)C2)C1c1ccc(C)s1 (configuration not stated)	none
CC1CCCN(c2csc3ccccc3c2=O)C1 (configuration not stated)	FBW7 act 1.9
CC(C)CNC(=O)Cc1csc(SCc2cccc(Cl)c2)n1	none
Cc1c(NC(=O)COC(=O)CN2C(=O)C(=O)c3ccccc32)c(=O)n(-c2ccccc2)n1C	none
CCCOc1ccccc1C1CC(=O)NC2=C1C(=O)CCC2 (configuration not stated)	TEAD-YAP block 50.2
Cc1ccc(C)c(OCC(=O)NNC(=O)c2ccccn2)c1	TEAD-YAP block 37
